# Source: PubChem
# An excerpt weighted towards active compounds, which were near 19% of everything screened.
# DT40 TDP1 CPT = DT40-hTDP1 cell growth loss with CPT | 420,000 compounds, 12% hits | chicken DT40 Tdp1-/-;hTDP1 cells + 20 nM CPT, ATP luminescence, 48 h | Potency, µM (top dose mostly 46.2 µM), for the others: at the highest dose activity change, negative = growth inhibition, hits mostly inhibitors; note: potency is the fitted concentration of half-maximal effect; nearly all actives have a fitted effect of over 55% in size
#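 Cell growth measured by CellTiter-Glo luminescence after a minimum 48 h, 37 C compound exposure with 20 nM CPT in Tdp1-knockout DT40 cells stably expressing hTDP1, seeded 400/well; qHTS titration format.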
# HT1080 IDH1KD tx = HT-1080 IDH1 knockdown cell toxicity (counter line). Potency, µM (top dose mostly 46.1 µM), for inactives: at the highest dose activity, negative = toxicity, most hits filed as cytotoxic. HT-1080 IDH1 knockdown viability, ATP luminescence, 48 h. 360,000 compounds, 2% hits. AID 686971;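 note: potency is the fitted concentration of half-maximal effect; 0% = DMSO wells and -100% = cell-free medium wells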
#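 In this qHTS, HT-1080 cells depleted of IDH1 are exposed for 48 h at 37 °C to compound titrations. Toxicity is scored from CellTiter-Glo luminescence, with DMSO as full viability and medium alone as none.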
# TDP1 cell noCPT = qHTS for Inhibitors of human tyrosyl-DNA phosphodiesterase 1 (TDP1): qHTS in cells in absence of CPT; DT40 Tdp1-/- hTDP1 cells, no CPT, ATP luminescence, 48 h; AID 686978, 2013; Potency, µM (titrated, usually from 46.2 µM), for inactives: at the top dose activity change, negative = growth inhibition, most hits filed as inhibitors; 420,000 compounds, 15% hits; note: potency is the fitted concentration of half-maximal effect; nearly all actives have a fitted effect of over 55% in size
#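 Chicken DT40 Tdp1-/- cells stably complemented with human TDP1 were seeded at 400 cells/well with DMSO in place of 20 nM camptothecin. After compound pinning, cells grew at least 48 hr at 37 °C; viability read by CellTiter-Glo luminescence.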
# IL-1B inflam inh = blocks inflammasome-driven IL-1 beta release; THP-1 LPS/ATP IL-1B secretion, AlphaLISA, 16 h; hits give low values; 360,000 compounds, 4.7% hits; activity change, % at 57.5 µM; AID 743279; in the data active = activity change below about -50%; inconclusive = mostly about -30% to -49%
#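 THP-1 cells pretreated 1 hr with compounds (up to 57.5 uM final), then stimulated with LPS (250 ng/mL final) plus ATP (1.25 mM final); secreted IL-1B measured by AlphaLISA after 16 hr, decreased signal indicating inhibition.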
# HT1080NT lethal = kills 2HG-producing HT-1080-NT fibrosarcoma cells | HT-1080-NT fibrosarcoma viability, CellTiter-Glo ATP luminescence, 48 h | Potency, µM (highest dose often 46.1 µM), for the others: at the highest dose activity, negative = less viability, most hits filed as cytotoxic | 360,000 compounds, 1.6% hits | AID 686970;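 note: NT is the 2HG producing partner of a matched IDH1 knockdown line; potency is the fitted concentration of half-maximal effect; 0% = DMSO-treated cells and -100% = media-only wells without cells; nearly all actives have a fitted effect of over 55% in size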
#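 Fibrosarcoma NT cells, 750 per well in 5% FBS RPMI, were exposed to compound for 48 hours. Viability: CellTiter-Glo luminescence.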
# Active calls of the source: *; i = inactive; ? = inconclusive; . = not tested or not shown; [ ] = dose if it differs, or a comment. Unless noted, calls come from the whole dose curve; as a rule, active = well fitted curve in the direction sought with a large enough effect; inconclusive = small, poorly fitted or top-dose-only effect, or another doubt; inactive = no such curve, though single readings can be large; an effect the other way counts as inactive or inconclusive. Unless noted, % is set by controls: 0 for no effect and ±100 for the full control effect.
SMILES,DT40 TDP1 CPT,HT1080 IDH1KD tx,TDP1 cell noCPT,IL-1B inflam inh,HT1080NT lethal
COc1cccc(NS(=O)(=O)c2cc3c(cc2C)N(C)CCO3)c1,?,-19%,?,22,-4%
C=CC[C@H](CC(=O)OC(C)(C)C)C(=O)OC[C@H]1CCCN1C(=O)[C@@H](CC=C)CC(=O)N(CCO)Cc1ccccc1,18µM*,-12%,21µM*,?,-7%
Fc1ccc(-c2noc3ncnc(NCCc4ccccc4)c23)cc1,?,.,16µM*,.,.
Cc1c(-c2ccc(Cl)cc2)c(=O)oc2ccc(OC(=O)N3CCOCC3)cc12,?,.,21µM*,.,.
OCCNCCCCOc1ccc(OCc2ccccc2)cc1,?,-29%,?,-81*,-28%
CN(CC(=O)Nc1ccccc1N1CCOCC1)S(=O)(=O)c1ccc(Cl)cc1,21µM*,9%,?,-3,-5%
COc1ccc(OC)c(CN2CCC(Cc3ccccc3)CC2)c1,?,-11%,16µM*,-7,?
CC(Oc1ccccc1)C(=O)Nc1ccccc1C(=O)OCc1cc(=O)n2nc(C3CC3)sc2n1 (stereo unspecified),3.7µM*,.,7.3µM*,.,.
CC(C)C(N)c1csc(Nc2cc(Oc3ccccc3)ncn2)n1 (stereo unspecified),?,?,?,-91*,?
COc1ccc(CN2C(=O)N(c3ccccc3)C(=O)C2CC(=O)Nc2ccccc2)cc1OC (stereo unspecified),0%,25%,-19%,-15,1%
CCCC(=O)NC(C)c1nc2ccccc2n1C (stereo unspecified),-7%,-1%,-5%,2,13%
CC(=O)NC(CC(C)C)C(=O)NC(=O)NCc1ccccc1 (stereo unspecified),-9%,17%,-1%,25,5%
COc1ccc(Cc2nnc(SCC(=O)c3ccc4c(c3)OCO4)o2)cc1,?,5%,?,4,2%
Cc1ccc(S[C@@H](CCN2CC[C@H](O)CCC2=O)c2ccccc2)cc1,11%,4%,-11%,5,6%
CC(NC(=O)CN(C)S(=O)(=O)c1ccc(Br)s1)c1ccccc1 (stereo unspecified),-15%,-9%,-20%,11,-13%
Cc1cccc(-c2nnn3c2nc(NCCc2ccc(S(N)(=O)=O)cc2)c2cc(Cl)ccc23)c1,9.2µM*,.,5.8µM*,.,.
COCCN1CCN(Cc2cn[nH]c2-c2cc3ccccc3o2)CC1,4%,1%,-6%,13,-2%
COCCN(Cc1cc2c(C)cc(C)cc2nc1Cl)C(=O)c1ccccc1F,10µM*,3%,8.2µM*,5,8%
Cn1c(SCC(=O)N2c3ccccc3CCc3ccccc32)nnc1-c1cc2ccccc2cc1O,16µM*,-6%,15µM*,?,-4%
Cc1ccccc1Nc1cc(C)c2c(O)cccc2n1,?,-6%,?,-87*,-18%
O=C(C1=C[C@@H](c2csc3ccccc23)C[C@@H](OCCCCO)O1)N1CCN(Cc2ccc3c(c2)OCO3)CC1,?,-26%,?,?,-27%
CCOC(=O)c1c(C)oc2ncnc(NCCCN3CCN(c4cc(C)ccc4C)CC3)c12,7.3µM*,.,4.6µM*,.,.
CC1=CC(C)C(C(=O)O)C(C(=O)O)C1 (stereo unspecified),-5%,1%,3%,5,-3%
CCOc1ccc(CNc2ccc3c(c2)ncn3C(C)(C)C)cc1,?,-4%,21µM*,2,-1%
Cc1cc(C(=O)Nc2ccc3c(c2)CCC3)ccc1[N+](=O)[O-],4%,5%,?,-69*,-4%
SMILES,DT40 TDP1 CPT,HT1080 IDH1KD tx,TDP1 cell noCPT,IL-1B inflam inh,HT1080NT lethal
CC(C)C(=O)N1CCC1(C)C(=O)Nc1ccc2cn[nH]c2c1 (stereo unspecified),-9%,0%,-2%,2,2%
COc1cccc(-c2cnc3c(NC(C)=O)cc(-c4ccc(C(=O)N5CCOCC5)cc4)cn23)c1,21µM*,21µM*,18µM*,?,?
COc1ccc(S(=O)(=O)N2CC=C(c3ccccc3)CC2)cc1OC,?,-18%,23µM*,4,-15%
CC1=C(C(=O)Nc2ccc(Cl)cc2)C(c2ccccc2C)n2ncc(C(=O)Nc3ccc(C)cc3)c2N1 (stereo unspecified),7.3µM*,.,7.3µM*,.,.
O=S1(=O)CCOC[C@H](CC2CCCCC2)N1Cc1ccc(Cl)cc1,2.8µM*,-1%,3.5µM*,11,-3%
COC(=O)Cn1c(=NC(=O)c2cccc(OC)c2)sc2cc(OC)ccc21,-74%,-13%,23µM*,-6,-4%
CCCCCCC1CC(=O)NC(=O)N1 (stereo unspecified),0%,3%,4%,3,7%
Cc1c(C(=O)N(C)CCC#N)oc2ccc(S(=O)(=O)N3CCOCC3)cc12,-3%,7%,2%,-2,11%
COc1cccc(N2C(N)=NC(N)=NC2(C)C)c1,5.2µM*,2.3µM*,1µM*,11,6.5µM*
CCCCC(=O)Nc1nc(C)c(-c2csc(Nc3cc(Cl)ccc3OC)n2)s1,?,-5%,?,-11,-1%
C/C=C(/C)C(=O)Nc1cccc(C2=NOC3(C2)C[C@@H](C(N)=O)N(C(=O)CCCCC)C3)c1 (stereo partly specified),-2%,8%,-12%,8,11%
O=C(CN1CCN(S(=O)(=O)c2ccc3ccccc3c2)CC1)Nc1ccc2c(c1)CCC2,23µM*,10%,?,3,1%
CNc1cc(-c2ccc(O)cc2C)ncn1,-8%,8%,-27%,23,7%
COc1ccc(NS(=O)(=O)c2cccc3cccnc23)cc1,-21%,0%,-17%,-29,13%
COc1cc(OC)cc(C(=O)NCC2CCCN(Cc3ccc(SC)cc3)C2)c1 (stereo unspecified),?,-2%,16µM*,?,-6%
COc1ccc(S(=O)(=O)c2ccc(OC)cc2)cc1,?,-4%,-28%,-11,0%
O=C(CSc1ccc(Cl)cc1)N/N=C/c1ccc([N+](=O)[O-])o1,16µM*,-30%,?,-29,-25%
COc1ccccc1NC(=O)c1cc2ccc3cccnc3c2[nH]1,3.7µM*,.,26µM*,.,.
